# Values without a mark were called inactive.
# System: Vero E6 infected with SARS-CoV-2
# Experiment: inhibition of SARS-CoV-2 cytopathic effect; higher = more antiviral protection, active = above 15
# Details: 48 h
Compound,inhibition of SARS-CoV-2 cytopathic effect (1 nM) [%],inhibition of SARS-CoV-2 cytopathic effect (8.33 nM) [%],inhibition of SARS-CoV-2 cytopathic effect (100 nM) [%],inhibition of SARS-CoV-2 cytopathic effect (833.33 nM) [%],inhibition of SARS-CoV-2 cytopathic effect (10000 nM)
CC1(C)CCC(C)(C)c2cc(C3(c4ccc(C(=O)O)cc4)OCCO3)ccc21,-2.44,-2.21,1,-0.7,-1.37%
C[C@H](N)[C@H](O)c1cccc(O)c1 [metaraminol],5.57,5.04,2.34,1.83,1.14%
O=C(NCC(=O)N1CCCC1)Nc1ccc2cnccc2c1,-2.26,0.25,0.13,1,-1.4%
C[C@]12CC[C@@H]3c4ccc(O)cc4C[C@@H](CCCCCCCCC[S+]([O-])CCCC(F)(F)C(F)(F)F)[C@H]3[C@@H]1CC[C@@H]2O (stereo not given in full) [fulvestrant],-1.55,-1.22,0.63,-0.23,-0.95%
CCN(CC)CCO[C@H]1CC[C@@]2(C)C(=CC[C@@H]3[C@@H]2CC[C@]2(C)C(=O)CC[C@@H]32)C1,1.95,2.95,1.19,3.83,19.6% (active)
C=CC(C)(C)c1cc(/C=C/C(=O)c2ccc(O)cc2)c(OC)cc1O [licochalcone-A],-0.14,0.43,-0.55,-9.62,8.6%
COc1cc(C(C)=O)ccc1O [apocynin],0.03,-1.17,-2.23,-0.09,1.17%
COc1cc(N2CCC(N3CCN(C)CC3)CC2)ccc1Nc1ncc(Cl)c(Nc2ccccc2P(C)(C)=O)n1 [brigatinib],0.45,-1.85,-2.21,-0.42,-5.17%
Oc1cccc2cccnc12 [oxyquinoline],-1.21,-0.58,0.04,2.84,-0.31%
CC(C)(C)NCC(O)COc1cc(Cl)ccc1Cl (stereo not given) [cloranolol],-3.31,-3.27,-3.87,-3.29,-8.51%
O=CN1CCC(C(=O)NCCN2CCC(=C3c4ccccc4C=Cc4ccccc43)CC2)CC1,1.02,0.48,0.42,-2.21,1.23%
Cc1ccc([N+](=O)[O-])cc1O [2-methyl-5-nitrophenol],-2.8,-2.93,-4.49,-3.09,-2.25%
Cc1ccsc1C(=CCCN1CCC[C@@H](C(=O)O)C1)c1sccc1C [tiagabine],1.59,1.98,0.33,-3.02,0.65%
O=C(NO)c1ccc(O)c(O)c1 [didox],1.58,0.68,1.83,-2.16,-2.13%
COc1ccc(-c2coc3cc(O)ccc3c2=O)cc1 [formononetin],0.45,1.81,1.27,-2.13,-0.02%
NC12CC3CC(CC(C3)C1)C2 [amantadine],0.16,1.94,0.25,0.33,3.28%
C[C@@H]1CC[C@@]2(NC1)O[C@H]1C[C@H]3[C@@H]4CC=C5C[C@@H](O[C@@H]6O[C@H](CO)[C@@H](O[C@@H]7O[C@@H](C)[C@H](O)[C@@H](O)[C@H]7O)[C@H](O)[C@H]6O[C@@H]6O[C@@H](C)[C@H](O)[C@@H](O)[C@H]6O)CC[C@]5(C)[C@H]4CC[C@]3(C)[C@H]1[C@@H]2C [solamargine],-1.13,-0.16,0.07,-3.82,-15.1%
Nc1nc2c(cnn2CCc2ccccc2)c2nc(-c3ccco3)nn12,1.74,1.86,-4.65,-2.26,-2.96%
CC(C)(C)c1cc(C(=O)/C(C#N)=N/Nc2cccc(Cl)c2)no1,1.62,-1.2,-0.43,2.18,11.6%

Compound,inhibition of SARS-CoV-2 cytopathic effect (1 nM) [%],inhibition of SARS-CoV-2 cytopathic effect (8.33 nM) [%],inhibition of SARS-CoV-2 cytopathic effect (100 nM) [%],inhibition of SARS-CoV-2 cytopathic effect (833.33 nM) [%],inhibition of SARS-CoV-2 cytopathic effect (10000 nM)
Cc1cc(CCC[C@H](CC(=O)NO)C(=O)N[C@H](C(=O)N[C@H](C)c2ccccc2)C(C)(C)C)ccc1-c1ccccc1,-1.73,-2.08,-3.51,-2.76,-13%
C=C(C)[C@@H]1[C@H]2OC(=O)[C@@H]1[C@]1(O)C[C@H]3O[C@]34C(=O)O[C@H]2[C@]14C [picrotoxinin],-2.53,-1.67,-2.12,-3.39,-2.53%
CNC(=O)c1cc(Oc2ccc(NC(=O)Nc3ccc(Cl)c(C(F)(F)F)c3)c(F)c2)ccn1 [regorafenib],2.3,3.25,1.21,-1.69,2.67%
C#Cc1cccc(Nc2ncnc3cc(OCCOC)c(OCCO)cc23)c1,2.26,-0.66,-2.61,-4.18,-8.66%
O=C(/C=C/c1c(C(=O)O)[nH]c2cc(Cl)cc(Cl)c12)Nc1ccccc1 [gavestinel],-3.94,-3.2,-2.69,-2.17,-3.95%
CC(C)NCC(O)c1ccccc1Cl (stereo not given) [clorprenaline],2.05,1,0.74,1.39,-1.17%
CC(=O)C1=C(O)[C@@H]2[C@H]3c4c[nH]c5cccc(c45)C[C@H]3C(C)(C)N2C1=O [cyclopiazonic-acid],0.48,0.86,2,-0.85,14.2%
CN(C)[C@@H]1CCc2[nH]c3ccc(NC(=O)c4ccc(F)cc4)cc3c2C1,-0.2,0.81,1.23,3.46,4.97%
CC(C)C[C@H](NC(=O)[C@@H](Cc1c[nH]c2ccccc12)NC(=O)[C@H](Cc1ccc(O)cc1)NC(=O)[C@H](CO)NC(=O)[C@H](Cc1c[nH]c2ccccc12)NC(=O)[C@H](Cc1c[nH]cn1)NC(=O)[C@@H]1CCC(=O)N1)C(=O)N[C@@H](CCCNC(=N)N)C(=O)N1CCC[C@H]1C(=O)NCC(N)=O [triptorelin],-0.4,2.79,1.66,2.17,0.84%
O=[N+]([O-])c1cnc(Sc2nnc(O)n2-c2ccc3c(c2)OCCO3)s1,0.17,0.75,1.8,0.05,-17.7%
OCCn1cc(-c2ccc3c(c2)CC/C3=N\O)c(-c2ccncc2)n1,8.04,9.39,8.46,10.2,8.08%
CCCCCCCCCCCCCCCCCCOP(=O)([O-])OC1CC[N+](C)(C)CC1 [perifosine],0.3,-1.34,-0.76,-1.89,-0.93%
CCC(CC)COC(=O)[C@H](C)N[P@](=O)(OC[C@H]1O[C@@](C#N)(c2ccc3c(N)ncnn23)[C@H](O)[C@@H]1O)Oc1ccccc1 [Remdesivir],-0.54,1.32,1.51,0.56,9.79%
C=C[C@@]1(C)CC(=O)[C@]2(O)[C@@]3(C)[C@@H](O)CCC(C)(C)[C@@H]3[C@H](O)[C@H](OC(C)=O)[C@@]2(C)O1 [colforsin],2,2.29,2.56,-1.53,0.905%
O=C(Nc1ccncc1)c1cc([N+](=O)[O-])ccc1Cl,-0.14,1.74,-1.69,-1.5,14.7%
CN1CCN(c2ccc3ccccc3n2)CC1 [N-methylquipazine],0.97,-1.57,0.41,-1.31,-0.19%
CC(=O)c1ccc2c(c1)N(CCCN(C)C)c1ccccc1S2 [acepromazine],-0.95,1.58,-2.17,-3.24,-1.2%
CCN(CC)CCOc1ccccc1C(=O)CCc1ccccc1 [etafenone],1.2,0.17,-0.61,0.23,-3.07%
CO[C@@]1(NC(=O)CSC[C@@H](N)C(=O)O)C(=O)N2C(C(=O)O)=C(CSc3nnnn3C)CS[C@@H]21 [cefminox],-0.91,0.78,-1.2,-1.63,1.75%

# — the supplement of paper PMC13380429
